# Laboratory results taken from the supplement of paper PMC3334620.
# The full ranking holds about 33,000 sequences; the median of “E-score (-0.5 to 0.5)” is about -0.012, and the highest 2% start at about 0.29. The list comes from a sample in which the highest values are over-represented; it also holds similar and randomly drawn sequences.
# Target: T1, Ybr033w (UniProt P38073)
# T1 sequence: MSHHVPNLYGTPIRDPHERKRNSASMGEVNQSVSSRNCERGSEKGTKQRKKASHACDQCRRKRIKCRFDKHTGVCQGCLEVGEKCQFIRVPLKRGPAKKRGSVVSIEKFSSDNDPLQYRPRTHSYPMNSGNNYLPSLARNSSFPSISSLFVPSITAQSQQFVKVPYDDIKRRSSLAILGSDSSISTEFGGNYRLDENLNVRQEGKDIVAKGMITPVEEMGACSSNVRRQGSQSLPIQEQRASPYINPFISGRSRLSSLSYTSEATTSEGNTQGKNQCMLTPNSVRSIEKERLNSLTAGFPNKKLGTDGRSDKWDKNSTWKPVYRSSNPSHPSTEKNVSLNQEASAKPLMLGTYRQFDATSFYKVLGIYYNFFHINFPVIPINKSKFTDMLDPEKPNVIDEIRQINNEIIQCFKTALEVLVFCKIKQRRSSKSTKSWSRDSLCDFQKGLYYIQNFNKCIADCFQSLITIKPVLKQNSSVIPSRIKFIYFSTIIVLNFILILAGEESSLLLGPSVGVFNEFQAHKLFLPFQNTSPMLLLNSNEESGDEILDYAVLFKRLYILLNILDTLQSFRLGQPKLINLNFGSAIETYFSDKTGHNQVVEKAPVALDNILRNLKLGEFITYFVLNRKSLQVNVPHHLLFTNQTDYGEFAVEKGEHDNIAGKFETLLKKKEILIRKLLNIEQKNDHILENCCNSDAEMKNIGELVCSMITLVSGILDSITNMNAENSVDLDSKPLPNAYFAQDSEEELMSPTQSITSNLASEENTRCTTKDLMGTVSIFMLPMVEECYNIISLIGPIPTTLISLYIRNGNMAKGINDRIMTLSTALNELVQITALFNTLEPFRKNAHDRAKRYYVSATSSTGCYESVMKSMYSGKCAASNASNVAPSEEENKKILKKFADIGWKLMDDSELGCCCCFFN
# Assay: PBM E-score (8-mer binding enrichment) (E-score (-0.5 to 0.5)); higher = stronger / more preferred TF binding
# Details: protein concentration: 200 nM; construct: GST-full length
# In short: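 Full-length yeast transcription factors or their DNA-binding domains, GST-tagged and expressed with PURExpress, were applied at about 100-200 nM to universal all-10-mer Agilent arrays. These arrays had been made double-stranded by primer extension on fresh or once-stripped slides. Detection used fluorescent anti-GST, normalisation used masliner, and E-scores for ungapped eight-base words pooled with reverse complements came from the Universal PBM Analysis Suite.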
row,Sequence,PBM E-score
1,AGAATATG,0.229
2,AGATACCT,-0.0724
3,CTAGACAA,-0.0833
4,AACAAACC,0.105
5,TGGTCGAA,-0.209
6,AGAGTGTG,-0.0636
7,CTTGCATC,-0.144
8,GCATAATA,0.198
9,ATGTTCCC,0.199
10,TCACACGA,-0.00326
11,CCATACGA,0.0671
12,CTTTTCCA,-0.0875
13,ATTTATTC,0.361
14,ATATCAGA,0.289
15,TAACGGAA,0.153
16,GACATTAC,0.164
17,AAATAAGC,0.0677
18,ATACTGAG,0.267
19,GACATCAA,0.0415
20,GTGGCTAA,0.0232
21,CTTTATTC,0.192
22,CAAAGCTC,-0.212

row,Sequence,PBM E-score
1,ATTACAGA,0.141
2,AAAGTCGG,-0.122
3,TTGGAAAA,0.298
4,TACCGGAA,0.27
5,TCTGGGAA,-0.0142
6,AATCAGCT,0.185
7,CCTGTAGC,-0.353
8,ACCCAGGC,-0.0962
9,ACTTACCC,0.114
10,AATCTAGT,0.214
11,ATATTCCC,0.329
12,CACCTCAC,0.0264
13,CTATTCCC,-0.043
14,ATAATAAT,0.305
15,CTAGAGAC,-0.0751
16,AATATTCA,0.226
17,CCTACCAC,-0.155
18,AATATTAG,0.228
19,GAACGGAA,0.0333
20,GTAGACTA,-0.131
21,CAACGTTG,0.156
22,CATTATTA,0.243

row,Sequence,PBM E-score
1,ATTGAAAA,0.289
2,GATTTCGA,-0.0493
3,CAGTGCAG,-0.0894
4,CTTCCATC,-0.00237
5,GGATAAAC,0.456
6,GGGAAAAC,0.0792
7,GATGTTCC,0.412
8,CATCTATA,0.188
9,ATATTTTA,0.3
10,ATATCCAT,0.196
11,CTTTAGTA,0.0159
12,ATACAATC,0.0522
13,AACTACCG,0.0353
14,TTCCAGAA,0.294
15,GATATTTA,0.338
16,GCGCTGAA,-0.0684
17,AAATGATG,0.248
18,GATAGGAC,-0.188
19,AATTAAGC,0.169
20,GAATATCC,0.227
21,TGATTAAA,0.27
22,ACAGGTAC,-0.0953

row,Sequence,PBM E-score
1,ACAGCTGC,-0.0919
2,AAAAACCT,0.307
3,AAATTTAC,0.263
4,CCGACCAA,-0.0529
5,GCGGGAAA,0.128
6,ACTTGGAG,-0.0202
7,CCTTTCTC,-0.11
8,AAAATATC,0.304
9,ATAAATAG,0.254
10,AAACTGCA,0.146
11,TCGAACAA,0.138
12,ACCTTGGC,-0.0759
13,GATACCAC,0.066
14,GAGCTGCA,-0.284
15,CAGATTAG,-0.134
16,ACGGAAGT,0.0483
17,AAAATTTG,0.263
18,GGAGCGCC,-0.27
19,CCATTTAG,-0.056
20,CGAATTGC,-0.0195
21,TATACTGA,0.351
22,TCGATACA,0.298

row,Sequence,PBM E-score
1,CCGGAACA,0.447
2,AAAAAAGC,0.171
3,TATAGGAA,0.232
4,TGCTATAA,0.0493
5,ATATTAAG,0.285
6,GGAAATGA,0.133
7,AATATGAT,0.317
8,GTTATGGA,0.108
9,ATAGCTGG,-0.0109
10,AGTGTTGC,0.0949
11,CTTAAAGA,-0.102
12,CTGTCTCC,0.00722
13,ACATTGCG,0.0729
14,TATTACAA,0.307
15,AGAAAATA,0.314
16,ATAAAAAT,0.193
17,ATCGAGCG,-0.089
18,CTTCGCCC,-0.143
